Growth data for 14 compounds are collected here from PubChem BioAssay (NCI).

This is part of a sample that, as a whole, favours compounds with a hit. Of some 83,000 tested, about 20% had one in any assay.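 Activity criterion: percent growth below 10, measured after cells in 96-well plates were exposed to a single compound concentration for 48 hours.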 Values without a mark were called inactive.

This test has as its system OVCAR-4 ovarian. Nature of the test: NCI-60 one-dose screen, 48 h (100 = growth as untreated, 0 = no growth, -100 = all killed). To be noted: 10 µM unless noted.
For `Cn1cc(C2=C(c3cn(C4CCN(Cc5ccccn5)CC4)c4ccccc34)C(=O)NC2=O)c2ccccc21`, the growth is 76.8%.

For the compound `O=C1OCCC1Br` (centres undefined), the growth is 107%. Under `CC(CO)NC1CCCCC1` (centres undefined) stands 102%; under `CC[C@H](C)[C@H](NC(=O)C12CC(NC(C)=O)(C1)C2)C(=O)N(C)[C@H](C[C@@H](OC(C)=O)c1nc(C(=O)N[C@@H](Cc2ccccc2)C[C@H](C)C(=O)OC)cs1)C(C)C`, 43.3%. Under `CC[C@H](C)[C@H](NC(=O)NC(C)(C)C)C(=O)N(C)[C@H](C[C@@H](OC(C)=O)c1nc(C(=O)N[C@@H](Cc2ccccc2)C[C@H](C)C(=O)OC)cs1)C(C)C` stands 36.2%; under `ClCCN(CCCl)Cc1ccc(Nc2ccnc3cc(Cl)ccc23)cc1`, 48.2%. For `O=C(N/N=C\c1ccc(N(CCCl)CCCl)cc1)c1cccc([N+](=O)[O-])c1` the value was 87%; for `O=[N+]([O-])c1c(Br)sc(Br)c1[N+](=O)[O-]`, 30.9%.

On to `CC12CC(=O)C3(SC#N)C(CCC4=CC(=O)CCC43C)C1CCC2=O` (centres undefined), for which the growth was 73.8%. Under `CCn1c2ccccc2c2cc(C(=O)c3ccc(C)c4ccccc34)ccc21` stands 48.5%.

On to `COc1ccc([As]=[As]c2ccc(OC)c(NCS(=O)(=O)O)c2)cc1NCS(=O)(=O)O` (centres undefined), for which the growth is 14.9%. Under `NC1CC2CCCCC2CC1(O)c1ccccc1` (centres undefined) stands 102%. Consider `N/C(=N/N=C/c1ccncc1)N[N+](=O)[O-]`, for which the growth was 103%. Consider `O=C1CCC2(O)[C@@H]3Cc4ccc(O)c5c4[C@]2(CCN3Cc2ccoc2)C1O5` (some centres undefined), for which the growth was 105%.
